Measurements from PubChem BioAssay (Tox21).
Records with an inconclusive call do not appear. Active and inactive are the calls of the source. Calls follow the shape of the full dose curve.

assay: p53 small molecule agonists, cell-based qHTS assay: qHTS cell viability counter screen (AID 1963581); conditions: p53RE-bla HCT-116 viability, ATP luminescence, 16 h; series mostly up to 66 µM; activity change, negative = cytotoxicity: at the top concentration; also: nearly all actives have a fitted effect of over 45% in size
From the text: National Center for Advancing Translational Sciences [NCATS]
Division of Preclinical Innovation [DPI]
U.S. Environmental Protection Agency [EPA]
National Institutes of Environmental Health Sciences [NIEHS]
National Toxicology Program [NTP]
U.S. Food and Drug Administration [FDA]
p53, a tumor suppressor protein, is activated following cellular insult, including DNA damage and other cellular stresses. The activation of p53 regulates cell fate by inducing DNA repair, cell cycle arrest, apoptosis, or cellular senescence. The activation of p53, therefore, is a good indicator of DNA damage and other cellular stresses. The CellSensor p53RE-bla HCT-116 cell line (Invitrogen) contains a stably integrated beta-lactamase reporter gene under control of the p53 response elements. The activation of the reporter gene under culture conditions can be detected by fluorescence intensity. This cell line was used to screen the Tox21 compound library in a 1536-well plate format and to identify agonists that activate the p53 signaling pathway. The cytotoxicity of the Tox21 compound library against the p53 RE-bla HCT-116 cell line was tested in parallel by measuring the intra cellular ATP content in the same wells.
Tox21 Assay Protocol Summary:
The p53RE-bla cells were dispensed at 4,000 cells/5 ul/well in 1536-well black wall/clear bottom plates using a Multidrop dispenser. After the assay plates were incubated at a 37 C/5% CO2 incubator for 5 hours, 23 nL of compounds dissolved in DMSO, positive controls or DMSO only was transferred to the assay plate by a pin tool. The plates were incubated at 37 C for 16 hours. After 1 uL of LiveBLAzerTM B/G FRET substrate was added using a Flying Reagent Dispenser, the plates were incubated at room temperature for 2 hours, and fluorescence intensity was measured by an Envision plate reader. For cell viability readout that measures cytotoxicity, 4 ul/well of CellTiter-Glo reagent was added into the assay plates using a Flying Reagent Dispenser. After 30 min incubation at room temperature, the luminescence intensity in the plates was measured using a ViewLux plate reader.
% is scaled to controls: 0 for no effect and ±100 for the full control effect; potency is read from the fitted curve at half-maximal effect.

Structure (SMILES)	activity change, negative = cytotoxicity	Potency
CC(C)CCCCOC(=O)c1ccccc1C(=O)OCCCCC(C)C	-18.9% (inactive)	
CC(C)(C)c1nnc(NS(=O)(=O)c2ccc(N)cc2)s1	-8.19% [at 30.3 µM] (inactive)	
O=P(O)(OCc1ccccc1)OCc1ccccc1	0% (inactive)	
O=Cc1ccccc1C=O		inactive
Nc1nccs1	0% (inactive)	
CC(C)=CCC[C@H](C)CC=O	-1.73% (inactive)	
O=C(O)CNc1ccccc1	0.508% (inactive)	
O=[N+]([O-])c1ccccc1CCO	5.49% (inactive)	
CC(=C(CCOC(=O)C(C)C)SSC(CCOC(=O)C(C)C)=C(C)N(C=O)Cc1cnc(C)nc1N)N(C=O)Cc1cnc(C)nc1N	21.2% [at 30.3 µM] (inactive)	
C=CC(=O)OCCCCCCCC	0.221% (inactive)	
COC(C)(C)CCO	2.25% (inactive)	
CCN1CCC[C@H]1CNC(=O)c1c(O)c(Cl)cc(Cl)c1OC	20.8% [at 30.3 µM] (inactive)	
CC(=O)Oc1ccccc1C(=O)Nc1ncc([N+](=O)[O-])s1		11.7 µM (active)
CC(C)(C)C(=O)C(Oc1ccc(Cl)cc1)n1ccnc1 (stereo not given)	-9.97% [at 30.3 µM] (inactive)	
CCc1ccc(C=O)cc1	-7.26% (inactive)	
O=C(O)CCS	8.36% (inactive)	
C[Si]1(C)O[Si](C)(C)O[Si](C)(C)O[Si](C)(C)O[Si](C)(C)O1	-6.35% (inactive)	
CCN(CC)C(=O)C1CN2CCc3cc(OC)c(OC)cc3C2CC1OC(C)=O (stereo not given)	-5.74% [at 30.3 µM] (inactive)	
CCc1c(Br)c(Br)c(Br)c(Br)c1Br	-1.36% (inactive)	
N#CCC(=O)O		inactive

Structure (SMILES)	activity change, negative = cytotoxicity	Potency
O=C1CCCc2ccccc21	10.3% (inactive)	
CCC(=O)O[C@@H]1C[C@H]2CC[C@]1(C)C2(C)C	2.91% (inactive)	
Cc1cccc(Cl)c1	-3.04% (inactive)	
c1cnccn1	-17.3% (inactive)	
COc1ccccc1NC(=O)CC(C)=O		inactive
C[C@]12CCC(=O)C=C1CC[C@@H]1[C@@H]2[C@@H](O)C[C@@]2(C)[C@H]1CC[C@]2(O)C(=O)CO		inactive
Cc1ccccc1OCC1CO1 (stereo not given)	-6.24% (inactive)	
FC(F)(F)c1ccccc1-n1ccnc1	0.21% [at 30.3 µM] (inactive)	
CO[Si](CCCNCCN)(OC)OC	17.3% (inactive)	
Cc1ccc(N(C)C)cc1		inactive
CC1(C)C(O)C(C)(C)C1O (stereo not given)	3.14% (inactive)	
COc1ccc(C#N)cc1	3.18% (inactive)	
CCCCOC(=O)C(=O)OCCCC	2.63% (inactive)	
CC(C)(C)NCCO	-0.36% (inactive)	
CCc1c(C(=O)O)c(=O)cnn1-c1ccc(Cl)cc1	12.6% (inactive)	
CN(C)c1cccc(O)c1		inactive
Cc1[nH]cnc1-c1ccc(Cl)cc1	-14.7% [at 30.3 µM] (inactive)	
CCCCOC(=O)CCS	-6.32% (inactive)	
NC(=O)c1cccc([N+](=O)[O-])c1	0% (inactive)	
NCC1(Cc2noc(=O)[nH]2)CCCCC1	9.16% (inactive)	
